Experiment [1] can be described thus: Tanguay_ZF_120hpf_MORT_legacy: (Legacy) Oregon State University Tanguay Lab 120 Hour Post-fertilization zebrafish Assay for Mortality (AID 2283633).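 On AC50: fitted as increase in binary mortality versus DMSO negative control.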 A digest of the protocol:
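Dechorionated Tropical 5D wild-type zebrafish embryos, one per well from 6 hpf, static exposure in 0.64% DMSO at 28C until 120 hpf. Mortality scored as binary by brightfield microscopy at 24 and 120 hpf.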

Experiment [2] is described as follows: Tanguay_ZF_120hpf_YSE_legacy: (Legacy) Oregon State University Tanguay Lab 120 Hour Post-fertilization zebrafish Assay for Yolk Sac Edema (AID 2283634). The method in brief:
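Dechorionated Tropical 5D wild-type zebrafish embryos were exposed statically, one per well, from 6 to 120 hpf at 28C in 0.64% DMSO. Yolk sac edema was scored present/absent by brightfield at 120 hpf, and dead embryos were excluded.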

Experiment [3] is described as follows: Tanguay_ZF_120hpf_AXIS_legacy: (Legacy) Oregon State University Tanguay Lab 120 Hour Post-fertilization zebrafish Assay for Body Axis Malformation (AID 2283635). The method in brief:
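Dechorionated wild-type Tropical 5D zebrafish embryos, one per well, statically exposed from 6 hpf to 120 hpf at 28C in 0.64% DMSO final. Body axis malformation scored present/absent by brightfield microscopy at 120 hpf; dead embryos excluded.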

Experiment [4] in a line: Tanguay_ZF_120hpf_EYE_legacy: (Legacy) Oregon State University Tanguay Lab 120 Hour Post-fertilization zebrafish Assay for Eye Malformation (AID 2283636).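 Further: binary presence or absence of eye malformation scored by brightfield in 120 hpf larvae.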 A digest of the protocol: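 Binary brightfield scoring of eye defects at 120 hpf after static exposure from 6 hpf of single pronase-dechorionated wild-type embryos (28C, 0.64% DMSO). Non-mortality endpoints omitted where embryos died; fit vs DMSO.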

Experiment [5] in a line: Tanguay_ZF_120hpf_SNOU_legacy: (Legacy) Oregon State University Tanguay Lab 120 Hour Post-fertilization zebrafish Assay for Snout Malformation (AID 2283637). A digest of the protocol:
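Binary snout-malformation call at 120 hpf in wild-type 5D embryos, chorion removed by pronase, under static exposure from 6 hpf at 28C (0.64% DMSO). Embryos dying by 24 or 120 hpf excluded.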

The nature of experiment [6]: Tanguay_ZF_120hpf_JAW_legacy: (Legacy) Oregon State University Tanguay Lab 120 Hour Post-fertilization zebrafish Assay for Jaw Malformation (AID 2283638). The method in brief:
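Dechorionated Tropical 5D wild-type zebrafish embryos, one per well, exposed statically from 6 hpf to 120 hpf at 28C in 0.64% DMSO. Jaw malformation was scored by brightfield microscopy as present or absent. It was not scored in dead embryos.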

Experiment [7] can be described thus: Tanguay_ZF_120hpf_OTIC_legacy: (Legacy) Oregon State University Tanguay Lab 120 Hour Post-fertilization zebrafish Assay for Otic Vesicle Malformation (AID 2283639). A digest of the protocol:
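Binary scoring of otic vesicle defects at 120 hpf in zebrafish (Tropical 5D) held under static exposure at 28C, sealed and shaded, with final DMSO 0.64%. Embryos dying by 24 or 120 hpf excluded; fitted positively against DMSO.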

Experiment [8] in a line: Tanguay_ZF_120hpf_PE_legacy: (Legacy) Oregon State University Tanguay Lab 120 Hour Post-fertilization zebrafish Assay for Pericardial Edema (AID 2283640). A digest of the protocol:
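Tropical 5D wild-type zebrafish embryos were statically exposed until 120 hpf at 28C, with 0.64% DMSO final. Pericardial edema was scored by brightfield as present or absent; endpoints were not scored in dead embryos.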

Experiment [9] can be described thus: Tanguay_ZF_120hpf_BRAI_legacy: (Legacy) Oregon State University Tanguay Lab 120 Hour Post-fertilization zebrafish Assay for Brain Malformation (AID 2283641). A digest of the protocol:
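Tropical 5D wild-type zebrafish embryos exposed statically until 120 hpf at 28C, 0.64% DMSO final, sealed and dark. Brain malformation scored present/absent by brightfield at 120 hpf; dead embryos excluded. Trimethyltin chloride 5uM positive control.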

Experiment [10] in a line: Tanguay_ZF_120hpf_SOMI_legacy: (Legacy) Oregon State University Tanguay Lab 120 Hour Post-fertilization zebrafish Assay for Somite Malformation (AID 2283647). The method in brief: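 Dechorionated Tropical 5D wild-type zebrafish embryos, one per well from 6 hpf, statically exposed at 28C to 120 hpf in 0.64% DMSO; somite malformation scored present/absent by brightfield; trimethyltin 5 uM positive control; dead embryos not scored.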

Experiment [11] is described as follows: Tanguay_ZF_120hpf_PFIN_legacy: (Legacy) Oregon State University Tanguay Lab 120 Hour Post-fertilization zebrafish Assay for Pectoral Fin Malformation (AID 2283648).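 Further: each larva judged yes or no for fin defect by brightfield with dead larvae skipped.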 The method in brief: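 Pectoral fin malformation was recorded as a binary endpoint at 120 hpf in wild-type Tropical 5D larvae, which had been dechorionated and exposed statically from 6 hpf at 28C in 0.64% DMSO. Dead embryos were excluded.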

Experiment [12] in a line: Tanguay_ZF_120hpf_CFIN_legacy: (Legacy) Oregon State University Tanguay Lab 120 Hour Post-fertilization zebrafish Assay for Caudal Fin Malformation (AID 2283649). The method in brief: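 Dechorionated Tropical 5D wild-type embryos, one per well from 6 hpf, static exposure to 120 hpf at 28C in 0.64% DMSO. Caudal fin malformation scored by brightfield as present/absent; not scored in dead embryos.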

A short description of experiment [13]: Tanguay_ZF_120hpf_PIG_legacy: (Legacy) Oregon State University Tanguay Lab 120 Hour Post-fertilization zebrafish Assay for Pigmentation Malformation (AID 2283650). The method in brief: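 Pigment malformation recorded as a binary call at 120 hpf in zebrafish (Tropical 5D) exposed singly from 6 hpf after pronase dechorionation. Static, sealed, 28C exposure, 0.64% DMSO; mortality excludes scoring; positive-direction fit against DMSO.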

The nature of experiment [14]: Tanguay_ZF_120hpf_CIRC_legacy: (Legacy) Oregon State University Tanguay Lab 120 Hour Post-fertilization zebrafish Assay for Circulatory Malformation (AID 2283651). A digest of the protocol: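 Binary circulatory malformation call at 120 hpf by brightfield imaging of zebrafish larvae; chorion removed at 4 hpf, static exposure from 6 hpf in sealed dark plates at 28C, final DMSO 0.64%; non-mortality endpoints skipped if embryo died.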

Experiment [15] in a line: Tanguay_ZF_120hpf_SWIM_legacy: (Legacy) Oregon State University Tanguay Lab 120 Hour Post-fertilization zebrafish Assay for Swim Bladder Malformation (AID 2283654).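 Further: swim bladder malformation in each larva scored yes or no under brightfield.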 A digest of the protocol:
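Scoring is binary for swim bladder defects at 120 hpf, by brightfield inspection of zebrafish larvae. Embryos were exposed singly from 6 hpf after pronase dechorionation, at 28C with 0.64% DMSO; mortality excluded scoring.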

A short description of experiment [16]: Tanguay_ZF_120hpf_TRUN_legacy: (Legacy) Oregon State University Tanguay Lab 120 Hour Post-fertilization zebrafish Assay for Truncated Body (AID 2283655). The method in brief:
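Dechorionated Tropical 5D wild-type embryos placed singly from 6 hpf and statically exposed to 120 hpf at 28C, final DMSO 0.64%. Truncated body scored as present/absent by brightfield; not scored in dead embryos.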

Experiment [17] in a line: Tanguay_ZF_120hpf_NC_legacy: (Legacy) Oregon State University Tanguay Lab 120 Hour Post-fertilization zebrafish Assay for Notochord and Tail Malformation (AID 2283656). The method in brief:
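Binary scoring of notochord distortion by brightfield microscopy; embryos dying were not scored. Wild-type Tropical 5D embryos, chorion removed, exposed singly and statically from 6 to 120 hpf, 28C, sealed, 0.64% DMSO.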

Read-out in experiment [18]: kallikrein-3 (KLK3), KLK3 (gene 354)
The experiment in a line: LTEA_HepaRG_KLK3: Life Technologies and Expression Analysis (LTEA) Assay for kallikrein-3 (KLK3) using HepaRG (AID 2283652; active means hit-call score of the fitted dose curve at least 0.9, where 1 is the maximum; inactive means score below 0.9). The note with it: mRNA level, 48 h; actives raise or lower the signal. A digest of the protocol: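 KLK3 transcript levels were measured by TaqMan qRT-PCR with normalisation to three housekeeping genes. HepaRG cultures received chemicals for 48 h at up to 100 uM (half-log, 8 points, 0.5% DMSO vehicle), fitted in both directions against DMSO.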

Read-out in experiment [19]: solute carrier (SLC22A6), SLC22A6 (gene 9356)
Description: LTEA_HepaRG_SLC22A6: Life Technologies and Expression Analysis (LTEA) Assay for solute carrier (SLC22A6) using HepaRG (AID 2283653; active means hit-call score of the fitted dose curve at least 0.9, where 1 is the maximum; inactive means score below 0.9). As to conditions: mRNA level, 48 h; actives raise or lower the signal. The method in brief:
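Differentiated HepaRG cells exposed 48 h in serum-free induction medium to 8 half-log concentrations, top 100 uM, in 0.5% DMSO; SLC22A6 mRNA by Fluidigm qRT-PCR normalized to ACTB, GAPDH, POLR2A, fitted bidirectionally versus DMSO.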

Read-out in experiment [20]: solute carrier (SLC10A1), SLC10A1 (gene 6554)
Description: LTEA_HepaRG_SLC10A1: Life Technologies and Expression Analysis (LTEA) Assay for solute carrier (SLC10A1) using HepaRG (AID 2283657; active means hit-call score of the fitted dose curve at least 0.9, where 1 is the maximum; inactive means score below 0.9). The note with it: mRNA level, 48 h; actives raise or lower the signal. A digest of the protocol:
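SLC10A1 transcript measured by TaqMan qRT-PCR, housekeeping-normalised, after 48 h chemical treatment of human HepaRG cells. Eight concentrations (half-log, max 100 uM, 0.5% DMSO vehicle) in duplicate; fitted bidirectionally against DMSO baseline.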

Inconclusive results are not listed. The source made the active and inactive calls. How the source made its calls, unless noted: active means hit-call score of the fitted dose curve at least 0.9, where 1 is the maximum; inconclusive means response in the unintended direction; inactive means score below 0.9.

For the compound `CCCCNC(=O)OCC#CI`, the AC50 in [1] was 24 µM (active). The call in [2], in [3], in experiment [4], in experiment [5], in [6] and in experiment [7] was inactive. In addition, the call in experiment [8], in experiment [9], in experiment [10], in experiment [11], in [12] and in experiment [13] was inactive. Besides, the result in experiment [14], in experiment [15], in experiment [16] and in experiment [17] was inactive.

For the compound `COC(=O)c1ccccc1C(=O)OC`, the compound was classed as inactive in [1], in experiment [2], in experiment [3], in experiment [4], in experiment [5] and in experiment [6]. In addition, the call in [8], in [9], in [10], in experiment [11], in experiment [12] and in experiment [13] was inactive. Moreover, the call in [14], in experiment [15], in experiment [16] and in [17] was inactive.

Regarding `COC(=O)C=C(C)OP(=O)(OC)OC`, the compound was called inactive in experiment [1], in [2], in experiment [3], in experiment [4], in [5] and in experiment [6]. Moreover, the result in [8], in experiment [9], in experiment [10], in [11], in [12] and in [13] was inactive. In addition, the call in [14], in [15] and in experiment [16] was inactive.

For `O=C(O)c1nc(Cl)ccc1Cl`, the outcome in experiment [1], in [2], in experiment [3], in experiment [4], in [5] and in experiment [6] was inactive. The call in experiment [8], in [9], in [10], in experiment [11], in experiment [12] and in [13] was inactive. The result in [14], in experiment [15], in experiment [16] and in experiment [17] was inactive.

On to `OC(c1ccc(Cl)cc1)(c1cncnc1)c1ccccc1Cl` (configuration not stated), for which the compound was classed as inactive in experiment [1], in experiment [2], in experiment [3], in [4], in experiment [5] and in [6]. Besides, the compound was classed as inactive in [8], in experiment [9], in experiment [10], in experiment [11], in [12] and in experiment [13]. The compound was called inactive in experiment [18], in [19], in experiment [15] and in [17]. Besides, in experiment [20], the AC50 is 24.1 µM (active).

For the compound `CON(C)C(=O)Nc1ccc(Cl)c(Cl)c1`, the call in [1], in [2], in experiment [3], in [4], in experiment [5] and in [6] was inactive. Moreover, the outcome in experiment [8], in experiment [9], in [10], in [11], in [12] and in experiment [13] was inactive. Besides, the compound was called inactive in experiment [14], in [15], in experiment [16] and in experiment [17].

For the origin of these results see PubChem BioAssay (EPA / NIEHS).
